In PubChem BioAssay (Tox21):
Values joined by “and” are separate entries in the source; they are usually repeats but may differ in a detail not shown here. Equal values may be shown once. Inconclusive results are not listed. Active and inactive are the calls of the source. Unless noted, the call rests on the fitted dose curve; in most records, active means well fitted curve in the direction sought with a large enough effect in the repeat runs; inconclusive means weak or mixed curves; inactive means no such curve, though single readings can be large; an effect the other way counts as inactive or inconclusive.

How the values were obtained:
[1] = qHTS assay to identify small molecule agonists of the peroxisome proliferator-activated receptor delta (PPARd) signaling pathway - cell viability counter screen (AID 743211); further: nearly all actives have a fitted effect of over 55% in size; further: potency means the concentration at half of the fitted maximal effect
Procedure, shortened: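 Following 5 h plating at 37 C and 5% CO2, PPARd UAS-bla HEK293H cells took up test compounds for 17 h. Viability was quantified by luminescence 30 min after CellTiter-Glo addition at room temperature.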

[2] = biological target: Peroxisome proliferator-activated receptor delta (Homo sapiens) (UniProt Q03181); assay: qHTS assay to identify small molecule agonists of the peroxisome proliferator-activated receptor delta (PPARd) signaling pathway (AID 743212; calls by dose curve; further: potency means the concentration at half of the fitted maximal effect; on activation: on the % scale 0 is the no-effect control and ±100 the full control effect)
Procedure, shortened: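 A PPARd-bla HEK293H line with beta-lactamase under an Upstream Activator Sequence is treated with compounds at 37 C. Substrate loading for 2 h at room temperature precedes the fluorescence measurement.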

[3] = qHTS assay to identify small molecule antagonists of the peroxisome proliferator-activated receptor delta (PPARd) signaling pathway - cell viability counter screen (AID 743213); further: nearly all actives have a fitted effect of over 50% in size; further: potency means the concentration at half of the fitted maximal effect; on viability change, negative = cytotoxic: on the % scale 0 is the no-effect control and ±100 the full control effect
Procedure, shortened: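 Same-well viability: cells pre-incubated 5 h, dosed with compound plus 300 nM L165041, kept 17 h at 37 C, FRET substrate 2 h RT, then CellTiter-Glo 30 min RT and luminescence.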

[4] = biological target: Peroxisome proliferator-activated receptor delta (Homo sapiens) (UniProt Q03181); assay: qHTS assay to identify small molecule antagonists of the peroxisome proliferator-activated receptor delta (PPARd) signaling pathway (AID 743215; active means well fitted inhibition curve with a large enough effect in the signal ratio in the repeat runs, not every such curve was filed as active; the % refers to the signal ratio;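 further: cells stimulated with agonist L165041 at 300 nM final during compound exposure; potency means the concentration at half of the fitted maximal effect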)
Procedure, shortened: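 PPARd UAS-bla HEK293H cells were pre-incubated 5 h at 37 C, then given test compounds in DMSO plus agonist L165041 (300 nM final). After 17 h at 37 C, beta-lactamase FRET substrate was added; fluorescence read after 2 h at room temperature.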

[5] = biological target: Bile acid receptor (Homo sapiens) (UniProt Q96RI1); assay: qHTS assay to identify small molecule agonists of the farnesoid-X-receptor (FXR) signaling pathway (AID 743220; active means well fitted activation curve with a large enough effect in the signal ratio in the repeat runs, not every such curve was filed as active; the % refers to the signal ratio; further: on the % scale 0 is the no-effect control and ±100 the full control effect)
Procedure, shortened: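 Beta-lactamase reporter under UAS control in GeneBLAzer FXR HEK 293T cells (5000/well) measured with LiveBLAzer FRET substrate after 2 h at room temperature. Compound exposure lasted 16 h at 37C.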

[6] = biological target: Vitamin D3 receptor (Homo sapiens) (UniProt P11473); assay: qHTS assay to identify small molecule agonists of the vitamin D receptor (VDR) signaling pathway (AID 743222; calls by dose curve; further: potency means the concentration at half of the fitted maximal effect; on activation: on the % scale 0 is the no-effect control and ±100 the full control effect)
Procedure, shortened: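 VDR-bla cells were plated 4 h at 37C/5% CO2, then exposed to compounds in DMSO for 16 h. After LiveBLAzer B/G FRET substrate addition and 2 h at room temperature, beta-lactamase reporter fluorescence was read.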

[7] = qHTS assay to identify small molecule agonists of the vitamin D receptor (VDR) signaling pathway - cell viability counter screen (AID 743224); further: nearly all actives have a fitted effect of over 50% in size; further: potency means the concentration at half of the fitted maximal effect
Procedure, shortened: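 VDR-bla cells were preincubated 4 h at 37C/5% CO2, then exposed to compounds for 16 h. After the 2 h room-temperature bla FRET read, CellTiter-Glo was added to the same wells and luminescence read after 30 min.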

[8] = qHTS assay to identify small molecule agonists of the NFkB signaling pathway - cell viability counter screen (AID 1159515; calls by dose curve; further: nearly all actives have a fitted effect of over 55% in size; further: potency means the concentration at half of the fitted maximal effect)
Procedure, shortened: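 NFkB-bla ME-180 cells, 2,000/well, were plated overnight at 37 C, 5% CO2, then exposed to compounds in DMSO for 5 hr. After the bla FRET read, CellTiter-Glo was added to the same wells; luminescence was read after 30 min at room temperature.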

[9] = qHTS assay to identify small molecule agonists of the endoplasmic reticulum stress response signaling pathway - cell viability counter screen (AID 1159517; calls by dose curve; further: nearly all actives have a fitted effect of over 50% in size; further: potency means the concentration at half of the fitted maximal effect)
Procedure, shortened: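 CellTiter-Glo was added to wells already read for beta-lactamase FRET, and luminescence was recorded 30 min later. Cells: ESRE-bla HeLa, 1,500 per well, compound exposure 5 hr at 37 C.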

[10] = biological target: Nuclear receptor ROR-gamma (Homo sapiens) (UniProt P51449); assay: qHTS assay to identify small molecule antagonists of the retinoid-related orphan receptor gamma (ROR-gamma) signaling pathway (AID 1159521; further: nearly all actives have a fitted effect of over 50% in size; further: potency means the concentration at half of the fitted maximal effect)
Procedure, shortened: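 Screening format: cell-based luciferase reporter in CHO cells with doxycycline-inducible RORγ. Compound pre-exposure lasts 2 h, doxycycline is 1 uM final, induction runs 16 h at 37 C, and ONE-Glo luminescence is read.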

[11] = qHTS assay to identify small molecule agonists of the AP-1 signaling pathway - cell viability counter screen (AID 1159525; calls by dose curve; further: nearly all actives have a fitted effect of over 55% in size; further: potency means the concentration at half of the fitted maximal effect)
Procedure, shortened: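 ME-180 AP-1-bla, 2500 cells/well, Opti-MEM + 0.5% dialyzed FBS; overnight 37 °C; cpd 15-pt titration, 5 h 37 °C; CellTiter-Glo 30 min RT; luminescence read; normalised to TOAB and DMSO controls.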

[12] = qHTS assay to identify small molecule agonists of the farnesoid-X-receptor (FXR) signaling pathway - cell viability counter screen (AID 743218); further: nearly all actives have a fitted effect of over 45% in size; further: potency means the concentration at half of the fitted maximal effect
Procedure, shortened: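 FXR-UAS-bla HEK 293T cells, plated 5 h at 37 C, were exposed to compounds for 16 h at 37 C. CellTiter-Glo was then added to the same wells as the bla readout; luminescence read after 30 min at room temperature.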

[13] = qHTS assay to identify small molecule antagonists of the farnesoid-X-receptor (FXR) signaling pathway - cell viability counter screen (AID 743221; active means well fitted cell-killing curve with a large enough effect in the repeat runs, not every such curve was filed as active; further: nearly all actives have a fitted effect of over 50% in size; further: potency means the concentration at half of the fitted maximal effect)
Procedure, shortened: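 Compound effects on cell number were measured as CellTiter-Glo luminescence in HEK 293T cells expressing FXR-UAS-bla, after 16 h at 37 C with 50 uM CDCA (final).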

[14] = biological target: Vitamin D3 receptor (Homo sapiens) (UniProt P11473); assay: qHTS assay to identify small molecule antagonists of the vitamin D receptor (VDR) signaling pathway (AID 743223; active means well fitted inhibition curve with a large enough effect in the signal ratio in the repeat runs, not every such curve was filed as active; the % refers to the signal ratio; further: potency means the concentration at half of the fitted maximal effect)
Procedure, shortened: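 Beta-lactamase activity in VDR-bla cells is measured by FRET substrate fluorescence (2 h, room temperature) after cells spend 16 h at 37C with test compound and 3 nM final 1alpha,25-dihydroxyvitamin D3.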

[15] = qHTS assay to identify small molecule antagonists of the vitamin D receptor (VDR) signaling pathway - cell viability counter screen (AID 743225); further: nearly all actives have a fitted effect of over 50% in size; further: potency means the concentration at half of the fitted maximal effect
Procedure, shortened: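 In this counter screen, VDR-bla HEK 293T cells receive test compound plus 3 nM final calcitriol for 16 h at 37C. Room-temperature steps of 2 h with the beta-lactamase substrate, then 30 min with CellTiter-Glo, precede the luminescence read.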

[16] = qHTS assay to identify small molecule antagonists of the retinoid-related orphan receptor gamma (ROR-gamma) signaling pathway - cell viability counter screen (AID 1159520); further: nearly all actives have a fitted effect of over 50% in size; further: potency means the concentration at half of the fitted maximal effect
Procedure, shortened: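 Tet-on ROR gamma CHO cells (1,000/well) were plated 4 hr, given compounds in DMSO for 2 hr at 37 C, then induced with 1 uM final doxycycline for 16 hr. Viability was read as ATP by CellTiter-Glo luminescence after 30 min.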

[17] = qHTS assay to identify small molecule agonists of the AP-1 signaling pathway (AID 1159526; calls by dose curve; further: potency means the concentration at half of the fitted maximal effect)
[18] = biological target: Retinoic acid receptor RXR-alpha (Homo sapiens) (UniProt P19793); assay: qHTS assay to identify small molecule agonists of the RXR signaling pathway (AID 1159527; calls by dose curve; further: on the % scale 0 is the no-effect control and ±100 the full control effect; nearly all actives have a fitted effect of over 35% in size)
Procedure, shortened: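 Fluorescence ratio readout (460 vs 530 nm) from GeneBLAzer RXR-alpha HEK 293T cells after 16 hr compound treatment; cells seeded 5 hr beforehand in low-serum, charcoal-stripped medium.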

[19] = biological target: Bile acid receptor (Homo sapiens) (UniProt Q96RI1); assay: qHTS assay to identify small molecule antagonists of the farnesoid-X-receptor (FXR) signaling pathway (AID 743217; active means well fitted inhibition curve with a large enough effect in the signal ratio in the repeat runs, not every such curve was filed as active; the % refers to the signal ratio; further: potency means the concentration at half of the fitted maximal effect)
Procedure, shortened: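 FXR-UAS-bla HEK 293T cells pre-incubated 5 h at 37 °C, then exposed to compounds with chenodeoxycholic acid (50 uM final) for 16 h at 37 °C. Beta-lactamase reporter read by LiveBLAzer B/G FRET substrate fluorescence after 2 h at room temperature.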

Bile acid receptor (Homo sapiens), sequence (Q96RI1 whole entry, looked up): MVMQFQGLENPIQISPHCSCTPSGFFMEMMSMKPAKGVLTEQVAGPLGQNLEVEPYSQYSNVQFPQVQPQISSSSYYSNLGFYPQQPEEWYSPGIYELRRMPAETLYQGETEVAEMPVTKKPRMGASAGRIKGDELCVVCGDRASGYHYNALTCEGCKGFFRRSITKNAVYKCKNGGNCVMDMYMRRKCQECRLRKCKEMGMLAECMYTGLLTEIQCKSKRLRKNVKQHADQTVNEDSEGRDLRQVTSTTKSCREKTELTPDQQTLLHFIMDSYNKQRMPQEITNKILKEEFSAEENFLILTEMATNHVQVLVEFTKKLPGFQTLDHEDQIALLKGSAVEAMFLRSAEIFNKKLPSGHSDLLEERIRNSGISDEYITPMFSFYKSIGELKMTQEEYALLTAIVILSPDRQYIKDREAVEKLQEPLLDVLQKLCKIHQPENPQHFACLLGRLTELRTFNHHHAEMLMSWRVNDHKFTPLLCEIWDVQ
Vitamin D3 receptor (Homo sapiens), sequence (P11473 whole entry, looked up): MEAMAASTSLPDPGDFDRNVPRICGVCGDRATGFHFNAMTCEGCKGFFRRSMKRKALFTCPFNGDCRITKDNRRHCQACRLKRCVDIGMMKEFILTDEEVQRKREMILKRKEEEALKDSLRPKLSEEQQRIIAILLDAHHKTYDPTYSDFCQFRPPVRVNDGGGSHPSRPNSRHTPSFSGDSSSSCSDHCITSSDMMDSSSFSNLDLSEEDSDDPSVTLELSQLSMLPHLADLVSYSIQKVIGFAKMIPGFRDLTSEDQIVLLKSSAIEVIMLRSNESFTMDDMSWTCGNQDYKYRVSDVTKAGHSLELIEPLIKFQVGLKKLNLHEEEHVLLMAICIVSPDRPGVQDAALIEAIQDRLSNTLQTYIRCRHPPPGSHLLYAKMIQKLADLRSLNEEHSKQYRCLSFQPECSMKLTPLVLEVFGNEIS
Retinoic acid receptor RXR-alpha (Homo sapiens), sequence (P19793 whole entry, looked up): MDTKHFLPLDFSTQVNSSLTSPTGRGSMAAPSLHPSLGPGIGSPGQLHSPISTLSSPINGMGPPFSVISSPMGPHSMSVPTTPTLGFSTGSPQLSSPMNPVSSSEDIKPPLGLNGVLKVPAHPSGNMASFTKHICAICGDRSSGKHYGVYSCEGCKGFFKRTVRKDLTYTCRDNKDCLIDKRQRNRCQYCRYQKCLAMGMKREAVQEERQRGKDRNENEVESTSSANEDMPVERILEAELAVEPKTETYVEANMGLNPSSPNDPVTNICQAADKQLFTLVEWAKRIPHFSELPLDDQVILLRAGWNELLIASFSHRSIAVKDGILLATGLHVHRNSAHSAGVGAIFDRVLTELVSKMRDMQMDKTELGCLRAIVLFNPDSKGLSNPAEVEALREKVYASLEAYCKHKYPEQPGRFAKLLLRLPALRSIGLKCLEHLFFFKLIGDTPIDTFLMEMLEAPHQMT
Peroxisome proliferator-activated receptor delta (Homo sapiens), sequence (Q03181 whole entry, looked up): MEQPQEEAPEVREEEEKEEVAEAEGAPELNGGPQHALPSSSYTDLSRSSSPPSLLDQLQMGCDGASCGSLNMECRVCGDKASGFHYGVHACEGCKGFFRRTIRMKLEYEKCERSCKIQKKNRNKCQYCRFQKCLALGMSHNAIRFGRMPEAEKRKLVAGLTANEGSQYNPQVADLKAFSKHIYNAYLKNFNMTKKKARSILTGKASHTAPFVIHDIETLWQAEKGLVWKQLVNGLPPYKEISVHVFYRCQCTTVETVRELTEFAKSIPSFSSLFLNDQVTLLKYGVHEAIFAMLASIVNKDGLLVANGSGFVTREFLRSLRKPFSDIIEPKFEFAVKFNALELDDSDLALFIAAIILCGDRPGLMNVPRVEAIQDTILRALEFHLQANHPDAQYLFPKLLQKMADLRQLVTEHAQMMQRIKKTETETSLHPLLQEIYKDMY

C=C(C)C(=O)OCC(O)COc1ccc(C(C)(C)c2ccc(OCC(O)COC(=O)C(=C)C)cc2)cc1 (stereo not given)
active: Potency [1] 54.9 µM | Potency [3] 13.8 µM | Potency [4] 27.5 µM | Potency [7] 12.3 µM | Potency [10] 24.3 µM
inactive: Potency [2] | Potency [5] | Potency [6] | Potency [8] | Potency [9] | Potency [11]

CC(NN)c1ccccc1 (stereo not given)
inactive: Potency [1] | Potency [3] | Potency [12] | Potency [13] | Potency [14] | Potency [7] | Potency [15] | Potency [8] | activity, negative = cytotoxicity [16] 0.565% [at 19 µM] | activity change, negative = inhibition [10] -0.108% [at 19 µM] | viability change, negative = cytotoxic [11] 4.35% [at 15.8 µM] | activation [17] -4.49% [at 15.8 µM] | activation [18] -0.0243% [at 15.8 µM]

O=C(Nc1cccc([N+](=O)[O-])c1)c1cc2ccccc2cc1O
active: Potency [7] 1.23 µM | Potency [10] 4.33 µM
inactive: Potency [2] | Potency [12] | Potency [6] | Potency [8] | Potency [9] | Potency [11]

CCN(Cc1cccnc1)C(=O)c1cccc(Cl)c1[C@]1(C)C(=O)N(Cc2ccc(OC)cc2OC)c2ccc(Cl)cc21
active: Potency [1] 4.08 µM | Potency [3] 5.13 µM | Potency [12] 3.63 µM | Potency [13] 11.5 µM | Potency [6] 45.8 µM | Potency [10] 9.05 µM
inactive: Potency [8] | Potency [9] | Potency [11]

O=C1CCCc2c1cc1ccc3cccc4ccc2c1c34
inactive: Potency [3] | Potency [13] | Potency [14] | Potency [7] | Potency [8] | Potency [9] | Potency [11]
active: Potency [2] 49.6 µM | Potency [6] 19.7 µM | Potency [17] 22.2 µM

COc1cc(-c2ccc(N=C=O)c(OC)c2)ccc1N=C=O
inactive: Potency [1] | Potency [2] | Potency [3] | Potency [19] | Potency [5] | Potency [13] | Potency [6] | Potency [14] | Potency [15] | Potency [8] | Potency [16] | Potency [10] | Potency [11] | Potency [18]

CCC(Cl)C(Cl)C(Cl)CC(Cl)C(Cl)C(C)Cl (stereo not given)
active: Potency [7] 38.9 µM
inactive: Potency [5] | Potency [6] | Potency [14] | Potency [8] | Potency [9] | Potency [11] | Potency [17]

NC(=O)N1C(=O)C(C(=O)c2cc(Cl)cs2)c2cc(F)c(Cl)cc21 (stereo not given)
active: Potency [1] 17.4 µM | Potency [3] 15.5 µM | Potency [13] 24.5 µM | Potency [15] 13.8 µM | Potency [10] 19.3 µM
inactive: Potency [8] | Potency [9] | Potency [11]

C=CC(=O)OCC(CO)(COC(=O)C=C)COC(=O)C=C
active: Potency [1] 6.94 µM and 11 µM | Potency [3] 19.6 µM and 13.8 µM | Potency [12] 19.6 µM and 17.4 µM | Potency [13] 34.8 µM and 30.9 µM | Potency [15] 13.9 µM and 15.5 µM | Potency [9] 21.9 µM | Potency [10] 2.44 µM and 6.86 µM | Potency [11] 49.1 µM and 49 µM
inactive: Potency [8]

Cc1cc(O)c(C(C)(C)C)cc1C(C)(C)C
active: Potency [1] 43.6 µM | Potency [3] 34.7 µM | Potency [19] 49 µM | Potency [12] 54.9 µM | Potency [13] 49 µM | Potency [14] 19.5 µM | Potency [15] 21.9 µM | Potency [8] 49 µM | Potency [16] 54.5 µM | Potency [10] 54.5 µM | Potency [11] 21.9 µM

CCCCCCCCS(=O)C(C)Cc1ccc2c(c1)OCO2 (stereo not given)
active: Potency [1] 50 µM | Potency [7] 50 µM
inactive: Potency [5] | Potency [8] | Potency [16] | Potency [10] | Potency [11]

OCc1c[nH]c2ccccc12
inactive: Potency [13] | Potency [8] | Potency [16] | Potency [10] | Potency [11]

Oc1ccc2cc(SSc3ccc4cc(O)ccc4c3)ccc2c1
inactive: Potency [2] | Potency [19] | Potency [5] | Potency [13] | Potency [7] | Potency [8] | Potency [11]
active: Potency [16] 48.6 µM | Potency [10] 48.6 µM

CCCCN1C(=O)[C@@H]([C@H](O)C2CCCCC2)NC(=O)C12CCN(Cc1ccc(Oc3ccc(C(=O)O)cc3)cc1)CC2
inactive: Potency [1] | Potency [3] | Potency [13] | Potency [8] | Potency [16] | Potency [10] | Potency [11]

C=CC(=O)OCCn1c(=O)n(CCOC(=O)C=C)c(=O)n(CCOC(=O)C=C)c1=O
active: Potency [1] 19.5 µM | Potency [3] 19.5 µM | Potency [12] 24.5 µM | Potency [13] 34.7 µM | Potency [7] 49 µM | Potency [15] 43.6 µM | Potency [10] 12.2 µM
inactive: Potency [8] | Potency [16] | Potency [11]

O=c1[nH]cnc2nc[nH]c12
inactive: Potency [1] | Potency [19] | Potency [12] | Potency [5] | Potency [13] | Potency [15] | Potency [8] | Potency [16] | Potency [10] | Potency [17] | Potency [18]

OCCN1CCN(CC/C=C2/c3ccccc3Sc3ccc(C(F)(F)F)cc32)CC1
active: Potency [1] 26.6 µM | Potency [3] 23.7 µM | Potency [12] 26.6 µM | Potency [13] 23.7 µM | Potency [15] 23.9 µM | Potency [8] 26.8 µM | Potency [16] 29.8 µM | Potency [10] 26.6 µM | Potency [11] 23.9 µM
inactive: Potency [5]

Clc1ccc2nsnc2c1NC1=NCCN1
inactive: Potency [1] | Potency [2] | Potency [3] | Potency [19] | Potency [12] | Potency [5] | Potency [13] | Potency [6] | Potency [14] | Potency [15] | Potency [8] | Potency [16] | Potency [11] | Potency [17] | Potency [18]
